MEP2-GFP yeast – modulators of MEP2-GFP levels in yeast, primary screen, S. cerevisiae, multiplex flow cytometry, MLPCN library. 0.51% of 330,000 active. AID 2016, 2009. S. cerevisiae MEP2-GFP strain, 3 h; 100% = DMSO control level. GFP response vs DMSO, % at 10 µM;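 active = GFP response versus DMSO above a set limit, roughly screen mean plus 3 SD, cut at about 180% in these data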;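 note: median GFP fluorescence of the barcode-gated MEP2-GFP cells per well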
LAP4 TOR yeast – modulators of LAP4-GFP expression in yeast, primary screen, S. cerevisiae, multiplex flow cytometry, MLPCN library; AID 2023, 2009; GFP response vs DMSO, % at 10 µM; 0.34% of 320,000 active; 3 h; median GFP as percent of DMSO wells;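 active = GFP response vs DMSO above a set limit, about the screen mean plus 3 SD, cut at about 150% in these data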
RPL19A-GFP yeast – RPL19A-GFP expression modulators in yeast, primary screen, cell-based, S. cerevisiae, multiplex flow cytometry, MLPCN | 0.3% of 330,000 active | AID 2025, 2009 | percent response vs DMSO, % at 10 µM | S. cerevisiae RPL19A-GFP strain, 3 h; hits give low values;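 active = percent response vs DMSO below 50%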;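 note: median channel GFP fluorescence of the barcoded RPL19A-GFP strain; lower means less RPL19A-GFP as with rapamycin TOR inhibition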
CIT2-GFP yeast – modulators of CIT2-GFP expression in yeast, primary screen, S. cerevisiae, GFP fusion, multiplex flow cytometry, MLPCN library; S. cerevisiae CIT2-GFP strain, 3 h; 100 means same as DMSO wells; GFP response vs DMSO, % at 10 µM; 0.065% of 320,000 active; AID 2029, 2009;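 active = GFP response relative to DMSO above a set limit, near the screen mean plus 3 SD, cut at about 150% in these data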;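 note: ratio of well median GFP fluorescence to mean of DMSO wells on the plate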
AGP1-GFP MLPCN – modulators of AGP1-GFP expression in yeast TOR pathway, primary screen, cell-based, multiplex flow cytometry, S. cerevisiae, MLPCN library. 3 h; GFP as percent of DMSO wells. GFP response vs DMSO, % at 10 µM. 0.02% of 320,000 active;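 active = GFP response relative to DMSO above a set limit, near screen average plus 3 SD, cut at about 150% in these data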;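 note: median GFP channel fluorescence of the gated AGP1 strain per well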
LAP4-GFP pick2 – LAP4-GFP expression modulators in yeast, confirmation, cell-based, second cherry pick, flow cytometry | AID 2621, 2010 | 20% of 590 active | GFP response vs DMSO, % at 10 µM | shares compounds with LAP4 TOR yeast | S. cerevisiae LAP4-GFP strain, 3 h;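 active = GFP signal as percent of the solvent control above about 150%, meaning raised reporter expression, limit read from the data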
MEP2-GFP pick2 – modulators of MEP2-GFP levels in yeast, confirmation, S. cerevisiae, flow cytometry GFP, second cherry picks | S. cerevisiae MEP2-GFP strain, 3 h | GFP response vs DMSO, % at 10 µM | 10% of 590 active | shares compounds with LAP4 TOR yeast | AID 2622, 2010;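 active = GFP signal above 150% of the solvent control wells, that is a rise of more than half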;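 note: median channel GFP fluorescence of all gated yeast cells per well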
RPL19A GFP CP2 – RPL19A-GFP modulators in TOR pathway yeast, confirmation, cell-based, S. cerevisiae, flow cytometry, second cherry pick | shares compounds with LAP4 TOR yeast | S. cerevisiae RPL19A-GFP strain, 3 h; hits give low values; 100% means same as DMSO wells | GFP response vs DMSO, % at 10 µM | 3% of 590 active | AID 2623, 2010;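 active = under 65% GFP response relative to DMSO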;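 note: median GFP channel fluorescence per well over the all cells gate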
CIT2 GFP CP2 – modulators of CIT2-GFP expression in yeast, confirmation, flow cytometry, second cherry pick, single plex | S. cerevisiae CIT2-GFP strain, 3 h; DMSO control wells read 100% | GFP response vs DMSO, % at 10 µM | AID 2624, 2010 | 8% of 590 active | shares compounds with LAP4 TOR yeast;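 active = GFP response vs DMSO above about 150%, limit read from the data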;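 note: median green fluorescence per well over all gated yeast cells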
AGP1 GFP CP2 – AGP1-GFP expression modulators, hit retest, confirmation, cell-based, flow cytometry, S. cerevisiae, cherry pick set 2; shares compounds with LAP4 TOR yeast; S. cerevisiae AGP1-GFP strain, 3 h; percent response vs DMSO, % at 10 µM; 590 tested, under 10 active; AID 2643, 2010;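 active = over 150 percent of DMSO response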;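 note: median GFP channel fluorescence over all cells without mother daughter split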
s288c autofluor – compound autofluorescence in yeast s288c, dose response, artefact control for yeast TOR pathway GFP screen, s288c strain; 610 tested, under 10 active; S. cerevisiae s288c, 520 nm autofluorescence, flow cytometry, 3 h; hits give high values; zero means same as solvent-only cells; fluorescence change (kMESF span) at 33 µM; shares compounds with LAP4 TOR yeast; AID 2757, 2010;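 active = fluorescence span over the dose series, or activity score, above about 33, limit read from the data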
Of the large screens only hits and unclear results are named; the others gave an inactive call (follow-up assays come after a bar, where shown); [ ] = another dose, or the depositor's remark. Hits are enriched below; roughly 0.93% of the tested compounds scored in any of these assays.

Cc1ccc(O)c(N=Nc2nccs2)c1	LAP4 TOR yeast 170.9 | LAP4-GFP pick2 227.4 | MEP2-GFP pick2 inactive | RPL19A GFP CP2 inactive | CIT2 GFP CP2 inactive | AGP1 GFP CP2 inactive | s288c autofluor inactive
CC1=C(C)CC(C(=O)NCc2c(F)cccc2Cl)C(C(=O)O)C1 (stereo not given)	none
O=c1cc(C(F)(F)F)[nH]c2c(C(F)(F)F)cccc12	none
O=C(N=C1SC2CS(=O)(=O)CC2N1c1ccccc1)c1cccc([N+](=O)[O-])c1 (stereo not given)	none
O=C(Nc1ccc(N2CCOCC2)cc1)c1ccc([N+](=O)[O-])cc1	none
c1ccc(COc2ccccc2CNc2nn[nH]n2)cc1	none
O=C1N=c2ccccc2=C1c1c(O)n(-c2cccc(F)c2)[nH]c1=O	LAP4 TOR yeast 200 | LAP4-GFP pick2 inactive | MEP2-GFP pick2 inactive | RPL19A GFP CP2 inactive | CIT2 GFP CP2 inactive | AGP1 GFP CP2 inactive
O=C(c1ccco1)N1CCN(C2CCCC2)CC1	none
Nc1c(C(=O)Nc2nc3ccccc3s2)sc2nc(-c3cccs3)ccc12	none
NCCCCc1cn(CC(=O)N2CCNCC2)nn1	none
Cc1cccnc1NC(=O)c1ccc2c(c1)NC(=O)C(C)S2 (stereo not given)	none
Cc1cccc(C(=O)NC(=S)NNC(=O)Cc2ccccc2)c1	LAP4 TOR yeast 209.0[may fluoresce green] | LAP4-GFP pick2 293.3 | MEP2-GFP pick2 inactive | RPL19A GFP CP2 inactive | CIT2 GFP CP2 156.1 | AGP1 GFP CP2 inactive | s288c autofluor inactive

Compound activity as filed in PubChem.
